Results filed as inconclusive are left out. The source made the active and inactive calls. The call rests on the fitted dose curve.
Experiments:
[1] = Primary qHTS for inhibitors of SARS-S pseudo-typed particle cell entry (AID 1479145); settings: SARS-S pseudotyped particle cell entry, luciferase reporter; series mostly up to 57.1 µM; further: nearly all actives have a fitted effect of over 45% in size
[2] = Primary qHTS for Huh7 cytotoxicity: counterscreen for inhibitors of MERS-S pseudotyped particle cell entry (AID 1479147); settings: cell viability read-out; series mostly up to 57.1 µM
[3] = Primary qHTS for inhibitors of MERS-S pseudo-typed particle cell entry (AID 1479149); settings: MERS-S pseudotyped particle entry, luciferase; series mostly up to 57.1 µM; further: nearly all actives have a fitted effect of over 60% in size
[4] = Primary qHTS for Vero E6 cytotoxicity: counterscreen for inhibitors of SARS-S pseudo-typed particle cell entry (AID 1479150); settings: cell viability; series mostly up to 57.1 µM

Measured: Potency

CCOC(=O)c1ccc(OCCN2C[C@H](O)[C@@H](O)[C@H](O)[C@H]2CO)cc1
inactive: all assays above

CCCc1nn(C)c2c(=O)[nH]c(-c3cc(S(=O)(=O)N4CCN(C)CC4)ccc3OCC)nc12
inactive: all assays above

CC(O)(P(=O)(O)O)P(=O)(O)O
inactive: all assays above

CO/N=C(\C(=O)N[C@@H]1C(=O)N2C(C(=O)O)=C(C[N+]3(C)CCCC3)CS[C@H]12)c1csc(N)n1
inactive: all assays above

CC(=O)OCC[N+](C)(C)C
inactive: all assays above

CC(C(=O)O)c1ccc(C(=O)c2ccccc2)s1 (stereo not drawn)
inactive: all assays above

COc1ccc2cc1Oc1cc3c(cc1OC)CC[N+](C)(C)[C@H]3Cc1ccc(cc1)Oc1c(OC)c(OC)cc3c1[C@@H](C2)[N+](C)(C)CC3
inactive: all assays above

Cc1c(NC(=O)c2cccnc2)c(=O)n(-c2ccccc2)n1C
inactive: all assays above

CC(=O)N(c1onc(C)c1C)S(=O)(=O)c1ccc(N)cc1
inactive: all assays above

CCCCCCCCCCC[C@@H](C[C@@H]1OC(=O)[C@H]1CCCCCC)OC(=O)[C@H](CC(C)C)NC=O
inactive: all assays above

Cc1cccn2c(=O)c(-c3nnn[nH]3)cnc12
inactive: all assays above

CC(C)NCC(O)c1ccc(NS(C)(=O)=O)cc1 (stereo not drawn)
inactive: all assays above

CCCCCCCN(CC)CCCC(O)c1ccc(NS(C)(=O)=O)cc1 (stereo not drawn)
inactive: all assays above

CO[C@@]1(NC(=O)C2SC(=C(C(N)=O)C(=O)O)S2)C(=O)N2C(C(=O)O)=C(CSc3nnnn3C)CS[C@@H]21 (stereo partly drawn)
inactive: all assays above

CC1CCc2c(N3CCC(O)CC3)c(F)cc3c(=O)c(C(=O)O)cn1c23 (stereo not drawn)
inactive: all assays above

COc1ccccc1OCC(O)CO (stereo not drawn)
inactive: all assays above

OC[C@H]1O[C@@H](n2cnc3c2NC=NC[C@H]3O)C[C@@H]1O
inactive: all assays above

CN1C[C@H](C(=O)N[C@]2(C)O[C@@]3(O)[C@@H]4CCCN4C(=O)[C@H](Cc4ccccc4)N3C2=O)C=C2c3cccc4[nH]cc(c34)C[C@H]21
inactive: all assays above

Oc1cccc(O)c1
inactive: all assays above

CN[C@@H]1CCc2[nH]c3ccc(C(N)=O)cc3c2C1
inactive: all assays above

O=C(Oc1ccccc1C(=O)O)c1ccccc1O
inactive: all assays above

COC(=O)/C=C\C(=O)OC
inactive: all assays above

CC1(C)O[C@@H]2C[C@H]3[C@@H]4CCC5=CC(=O)C=C[C@]5(C)[C@@H]4[C@@H](O)C[C@]3(C)[C@]2(C(=O)CO)O1
inactive: all assays above

Nc1nc2ccc(OC(F)(F)F)cc2s1
inactive: all assays above

CC1CC(OC(=O)c2ccccc2O)CC(C)(C)C1 (stereo not drawn)
inactive: all assays above

Cc1ncc([N+](=O)[O-])n1CC(C)O (stereo not drawn)
inactive: all assays above

C[C@@H]1C[C@H]2[C@@H]3C[C@H](F)C4=CC(=O)C=C[C@]4(C)[C@@]3(F)[C@@H](O)C[C@]2(C)[C@@]1(O)C(=O)CO
inactive: all assays above

CN1C(CSCC(F)(F)F)Nc2cc(Cl)c(S(N)(=O)=O)cc2S1(=O)=O (stereo not drawn)
inactive: all assays above

COc1ccc(NS(=O)(=O)c2ccc(N)cc2)nn1
inactive: all assays above

C[C@]12C=CC(=O)C=C1CC[C@@H]1[C@@H]2[C@@H](O)C[C@@]2(C)[C@H]1CC[C@]2(O)C(=O)CO
inactive: all assays above

COC(=O)N/N=C/c1c[n+]([O-])c2ccccc2[n+]1[O-]
inactive: all assays above

O=C(O)/C=C(\CC(=O)O)C(=O)O
inactive: all assays above

— PubChem BioAssay (NCATS)
